MEP2 TOR yeast – modulators of MEP2-GFP levels in yeast, primary screen, S. cerevisiae, multiplex flow cytometry, MLPCN library; S. cerevisiae MEP2-GFP strain, 3 h; 100% = DMSO control level; GFP response vs DMSO, % at 10 µM; actives 0.51% (n = 330,000);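 active = GFP response versus DMSO above a set limit, roughly screen mean plus 3 SD, cut at about 180% in these data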;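 note: median GFP fluorescence of the barcode-gated MEP2-GFP cells per well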
AGP1-GFP MLPCN – modulators of AGP1-GFP expression in yeast TOR pathway, primary screen, cell-based, multiplex flow cytometry, S. cerevisiae, MLPCN library; 3 h; GFP as percent of DMSO wells; GFP response vs DMSO, % at 10 µM; AID 2066, 2009; actives 0.02% (n = 320,000);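 active = GFP response relative to DMSO above a set limit, near screen average plus 3 SD, cut at about 150% in these data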;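 note: median GFP channel fluorescence of the gated AGP1 strain per well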
LAP4-GFP MLPCN – modulators of LAP4-GFP expression in yeast, primary screen, S. cerevisiae, multiplex flow cytometry, MLPCN library; GFP response vs DMSO, % at 10 µM; actives 0.34% (n = 320,000); 3 h; median GFP as percent of DMSO wells;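 active = GFP response vs DMSO above a set limit, about the screen mean plus 3 SD, cut at about 150% in these data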
RPL19A-GFP yeast – RPL19A-GFP expression modulators in yeast, primary screen, cell-based, S. cerevisiae, multiplex flow cytometry, MLPCN; S. cerevisiae RPL19A-GFP strain, 3 h; hits give low values; percent response vs DMSO, % at 10 µM; actives 0.3% (n = 330,000); AID 2025, 2009;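 active = percent response vs DMSO below 50%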;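 note: median channel GFP fluorescence of the barcoded RPL19A-GFP strain; lower means less RPL19A-GFP as with rapamycin TOR inhibition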
CIT2-GFP yeast – modulators of CIT2-GFP expression in yeast, primary screen, S. cerevisiae, GFP fusion, multiplex flow cytometry, MLPCN library. S. cerevisiae CIT2-GFP strain, 3 h; 100 means same as DMSO wells. GFP response vs DMSO, % at 10 µM. actives 0.065% (n = 320,000);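 active = GFP response relative to DMSO above a set limit, near the screen mean plus 3 SD, cut at about 150% in these data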;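 note: ratio of well median GFP fluorescence to mean of DMSO wells on the plate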
LAP4 cherry2 – LAP4-GFP expression modulators in yeast, confirmation, cell-based, second cherry pick, flow cytometry. AID 2621, 2010. shares compounds with LAP4-GFP MLPCN. GFP response vs DMSO, % at 10 µM. actives 20% (n = 590). S. cerevisiae LAP4-GFP strain, 3 h;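 active = GFP signal as percent of the solvent control above about 150%, meaning raised reporter expression, limit read from the data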
MEP2 cherry2 – modulators of MEP2-GFP levels in yeast, confirmation, S. cerevisiae, flow cytometry GFP, second cherry picks. shares compounds with LAP4-GFP MLPCN. actives 10% (n = 590). GFP response vs DMSO, % at 10 µM. S. cerevisiae MEP2-GFP strain, 3 h;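 active = GFP signal above 150% of the solvent control wells, that is a rise of more than half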;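 note: median channel GFP fluorescence of all gated yeast cells per well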
RPL19A-GFP pick2 – RPL19A-GFP modulators in TOR pathway yeast, confirmation, cell-based, S. cerevisiae, flow cytometry, second cherry pick. shares compounds with LAP4-GFP MLPCN. S. cerevisiae RPL19A-GFP strain, 3 h; hits give low values; 100% means same as DMSO wells. GFP response vs DMSO, % at 10 µM. actives 3% (n = 590). AID 2623, 2010;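 active = under 65% GFP response relative to DMSO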;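 note: median GFP channel fluorescence per well over the all cells gate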
CIT2 GFP CP2 – modulators of CIT2-GFP expression in yeast, confirmation, flow cytometry, second cherry pick, single plex; GFP response vs DMSO, % at 10 µM; AID 2624, 2010; shares compounds with LAP4-GFP MLPCN; S. cerevisiae CIT2-GFP strain, 3 h; DMSO control wells read 100%; actives 8% (n = 590);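 active = GFP response vs DMSO above about 150%, limit read from the data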;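 note: median green fluorescence per well over all gated yeast cells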
AGP1 GFP CP2 – AGP1-GFP expression modulators, hit retest, confirmation, cell-based, flow cytometry, S. cerevisiae, cherry pick set 2; 590 tested, under 10 active; AID 2643, 2010; S. cerevisiae AGP1-GFP strain, 3 h; shares compounds with LAP4-GFP MLPCN; percent response vs DMSO, % at 10 µM;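 active = over 150 percent of DMSO response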;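 note: median GFP channel fluorescence over all cells without mother daughter split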
Yeast autofluor – compound autofluorescence in yeast s288c, dose response, artefact control for yeast TOR pathway GFP screen, s288c strain; shares compounds with LAP4-GFP MLPCN; S. cerevisiae s288c, 520 nm autofluorescence, flow cytometry, 3 h; hits give high values; zero means same as solvent-only cells; fluorescence change (kMESF span) at 33 µM; 610 tested, under 10 active;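 active = fluorescence span over the dose series, or activity score, above about 33, limit read from the data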
s288c autofl DR – autofluorescence of compounds in yeast s288c, dose response, artefact control for yeast TOR pathway GFP screen, primary hits, KU SAR, s288c parental; shares compounds with LAP4-GFP MLPCN; S. cerevisiae s288c parental, compound autofluorescence, flow cytometry, 3 h; fluorescence change (span) at 33 µM; 110 tested, under 10 active; AID 488829, 2010;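 active = fluorescence change span, or the activity score built from it, above 25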
TORC1 bypass – wild-type yeast growth inhibition sparing TORC1 bypass cells, mechanism study for yeast TOR pathway GFP screen, BY4741 wild type, TORC1 bypass strain | shares compounds with LAP4-GFP MLPCN | S. cerevisiae BY4741 spot growth rating, 48-72 h; hits give low values | growth rating (0-3) at 30 µM | 120 tested, under 10 active;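 active = growth rating at most 1 for wild type yeast while the TORC1 bypass strain still grows fully, rated 3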
Each line names hits and unclear results; the compound was inactive in the other large screens (follow-up assays come after a bar, where shown); [ ] = another dose, or the depositor's remark. Compounds with a hit are over-represented: about 0.92% of the library has one in this group of screens.

Nc1nc(NC2CCCCC2)nc(Nc2cccc(F)c2)c1[N+](=O)[O-]	none (no result: MEP2 TOR yeast, AGP1-GFP MLPCN, LAP4-GFP MLPCN, RPL19A-GFP yeast, CIT2-GFP yeast) | s288c autofl DR inactive | TORC1 bypass inactive
Nc1nc(Nc2ccccc2)nc(Nc2cccc(F)c2)c1[N+](=O)[O-]	none (no result: MEP2 TOR yeast, AGP1-GFP MLPCN, LAP4-GFP MLPCN, RPL19A-GFP yeast, CIT2-GFP yeast) | s288c autofl DR inactive | TORC1 bypass inactive
CCOC(=O)c1c(N)nc(NC)nc1Nc1cccc(F)c1	none (no result: MEP2 TOR yeast, AGP1-GFP MLPCN, LAP4-GFP MLPCN, RPL19A-GFP yeast, CIT2-GFP yeast) | TORC1 bypass inactive
Cc1cc2c(C)nc3ccccc3c2o1	none | LAP4 cherry2 inactive | MEP2 cherry2 inactive | RPL19A-GFP pick2 inactive | CIT2 GFP CP2 inactive | AGP1 GFP CP2 inactive
CCN(CC)S(=O)(=O)c1ccc(C(=O)NCC(c2ccc(OC)cc2)N2CCOCC2)cc1 (stereo unspecified)	none
O=C(/C=C/c1cc(Br)ccc1O)c1ccco1	LAP4-GFP MLPCN 196 | Yeast autofluor inactive
O=C1C=CC(=O)N1N(c1ccccc1)c1ccccc1	none | Yeast autofluor inactive
Cc1ccccc1C(=O)Nc1ccc(C(=O)O)cc1NC(=O)c1ccccc1C	none
CC(=O)Oc1ccc(N(C(C)=O)S(=O)(=O)c2ccc(C)c([N+](=O)[O-])c2)cc1	none
COc1ccc(C(=O)c2ccccc2)c(OCC(=O)NC2CC2)c1	none | LAP4 cherry2 inactive | MEP2 cherry2 inactive | RPL19A-GFP pick2 inactive | CIT2 GFP CP2 inactive | AGP1 GFP CP2 inactive
CCc1cccc2sc(N3CCN(C(=O)c4ccc([N+](=O)[O-])o4)CC3)nc12	RPL19A-GFP yeast 32 | Yeast autofluor inactive
CCOC(=O)C1=C(COC(=O)CNC(=O)c2ccc(C(C)(C)C)cc2)NC(=O)NC1C (stereo unspecified)	none
O=C(CN1C(=O)C2CC=CCC2C1=O)OCC(=O)c1ccc(Cl)c([N+](=O)[O-])c1 (stereo unspecified)	none
Nc1nc(NCc2ccco2)nc(Nc2cccc(F)c2)c1[N+](=O)[O-]	none | s288c autofl DR inactive | TORC1 bypass inactive
O=c1oc(Cl)c(Cl)c2ccccc12	LAP4-GFP MLPCN 191 | LAP4 cherry2 inactive | MEP2 cherry2 inactive | RPL19A-GFP pick2 inactive | CIT2 GFP CP2 inactive | AGP1 GFP CP2 inactive
Nc1nc(NCCc2ccccc2)nc(Nc2cccc(F)c2)c1[N+](=O)[O-]	none (no result: MEP2 TOR yeast, AGP1-GFP MLPCN, LAP4-GFP MLPCN, RPL19A-GFP yeast, CIT2-GFP yeast) | s288c autofl DR inactive | TORC1 bypass inactive
CC(=O)N[C@@H](Cc1c[nH]c2ccccc12)C(=O)OCc1cc(C(F)(F)F)cc(C(F)(F)F)c1	LAP4-GFP MLPCN 160 | LAP4 cherry2 inactive | MEP2 cherry2 inactive | RPL19A-GFP pick2 inactive | CIT2 GFP CP2 inactive | AGP1 GFP CP2 inactive
Cc1nn2c(NCc3ccccn3)c3c(nc2c1-c1ccccc1)CCC3	LAP4-GFP MLPCN 152 | Yeast autofluor inactive
COc1ccc(NS(=O)(=O)c2cccc(C(=O)N3CCN(c4ccccc4O)CC3)c2)cc1	none
Cc1cc(Nc2cccc(F)c2)nc(NCc2ccccc2)n1	none
Cc1cc(C)c(C)c(S(=O)(=O)ON2C(=O)c3ccccc3C2=O)c1C	LAP4-GFP MLPCN 248 | Yeast autofluor inactive
O=C(CCc1ccccc1)NNC(=S)NC(=O)c1ccccc1	LAP4-GFP MLPCN 243 | Yeast autofluor inactive | s288c autofl DR inactive | TORC1 bypass inactive
O=C(Nc1cccc(N=Cc2cc(Cl)cc(Br)c2O)c1)c1ccco1	none
COc1cc(/C=C2\C(=O)ON=C2c2ccccc2)cc(Br)c1O	LAP4-GFP MLPCN 157 | Yeast autofluor inactive
O=Cc1cn(-c2ccccc2)nc1-c1ccccc1	none
CC(C)(C)SCCNC(=O)CN(c1ccc(F)cc1)S(=O)(=O)c1ccccc1	none
COc1cccc(NC(=O)c2cccc(Cl)c2)c1	LAP4-GFP MLPCN 153 | LAP4 cherry2 inactive | MEP2 cherry2 inactive | RPL19A-GFP pick2 inactive | CIT2 GFP CP2 inactive | AGP1 GFP CP2 inactive
Cc1nc2ccccc2c2oc(C(=O)NC3CC3)cc12	none
O=S(=O)(c1cccs1)N1CCC(CO)(Cc2cccc(F)c2)CC1	none
CCCOc1c(Cl)cc(C(=O)NC)cc1OC	none
Oc1c(C(Nc2nc3ccccc3s2)c2ccco2)ccc2cccnc12 (stereo unspecified)	LAP4-GFP MLPCN 203 | Yeast autofluor inactive
O=C(/C=C/c1ccnc2ccccc12)c1cccs1	LAP4-GFP MLPCN 172 | Yeast autofluor inactive
Cc1cccc(OCC(=O)N2CCN(C(=O)c3ccco3)CC2)c1	none
O=C1/C(=C/C=C/c2ccccc2)Oc2c1ccc(O)c2CN1CCN(CCO)CC1	none
